Test results published in the supplement of paper PMC6555819.

How the values were obtained:
Test in all cases: PBM binding z-score (relative to random genomic background probes); higher = stronger binding; sequences stand for … in GC…GCGATTGACAGCGTAGAATGAAGG
[1] = test system: FXR:RXRa (NR concentration 270 nM, RXRa partner concentration 90 nM)
Summary of the method: (§1)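 Ligand-free nuclear receptor dimers were applied to custom Agilent 4×180K protein-binding microarrays whose double-stranded probes carried direct-repeat seeds, single-nucleotide variants, half-site ablations and random human genomic background sequences in 34-nt variable regions. Incubation lasted 1 h. Binding z-scores were computed against the random background probes from regression-normalized fluorescence.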

[2] = test system: LXRa:RXRa (NR concentration 270 nM, RXRa partner concentration 90 nM)
Summary of the method: as §1

[3] = test system: LXRa homodimer (NR concentration 270 nM)
Summary of the method: as §1

[4] = test system: LXRb:RXRa (NR concentration 270 nM, RXRa partner concentration 90 nM)
Summary of the method: as §1

[5] = test system: LXRb homodimer (NR concentration 270 nM)
Summary of the method: as §1

[6] = test system: PPARa:RXRa (NR concentration 270 nM, RXRa partner concentration 90 nM)
Summary of the method: as §1

[7] = test system: PPARg:RXRa (NR concentration 180 nM, RXRa partner concentration 90 nM)
Summary of the method: as §1

[8] = test system: PPARg:RXRa 270nM:90nM, anti-RXR (NR concentration 270 nM, RXRa partner concentration 90 nM)
Summary of the method: as §1

[9] = test system: PPARg:RXRa 30nM:10nM, anti-RXR (NR concentration 30 nM, RXRa partner concentration 10 nM)
Summary of the method: as §1

[10] = test system: PPARg:RXRa 90nM:30nM, anti-RXR (NR concentration 90 nM, RXRa partner concentration 30 nM)
Summary of the method: as §1

[11] = test system: PPARg:RXRa DBDmut IVT, anti-RXR (DBD mutation: RXRa K156A/R161A, NR concentration 270 nM, RXRa partner concentration 90 nM)
Summary of the method: as §1

[12] = test system: PPARg:RXRa IVT, anti-PPARg (NR concentration 270 nM, RXRa partner concentration 90 nM)
Summary of the method: as §1

[13] = test system: PPARg DBDmut:RXRa IVT, anti-PPARg (DBD mutation: PPARg1 K132A/R137A, NR concentration 270 nM, RXRa partner concentration 90 nM)
Summary of the method: as §1

[14] = test system: PPARg DBDmut IVT, anti-PPARg (DBD mutation: PPARg1 K132A/R137A, NR concentration 270 nM)
Summary of the method: as §1

[15] = test system: PPARg homodimer (NR concentration 180 nM)
Summary of the method: as §1

[16] = test system: PXR:RXRa (NR concentration 270 nM, RXRa partner concentration 90 nM)
Summary of the method: as §1

[17] = test system: PXR homodimer (NR concentration 270 nM)
Summary of the method: as §1

[18] = test system: RARa:RXR (NR concentration 270 nM, RXRa partner concentration 90 nM)
Summary of the method: as §1

[19] = test system: RARa homodimer (NR concentration 270 nM)
Summary of the method: as §1

[20] = test system: RARb:RXRa (NR concentration 270 nM, RXRa partner concentration 90 nM)
Summary of the method: as §1

| Sequence | PBM binding z-score [1] | PBM binding z-score [2] | PBM binding z-score [3] | PBM binding z-score [4] | PBM binding z-score [5] | PBM binding z-score [6] | PBM binding z-score [7] | PBM binding z-score [8] | PBM binding z-score [9] | PBM binding z-score [10] | PBM binding z-score [11] | PBM binding z-score [12] | PBM binding z-score [13] | PBM binding z-score [14] | PBM binding z-score [15] | PBM binding z-score [16] | PBM binding z-score [17] | PBM binding z-score [18] | PBM binding z-score [19] | PBM binding z-score [20] |
| --- | --- | --- | --- | --- | --- | --- | --- | --- | --- | --- | --- | --- | --- | --- | --- | --- | --- | --- | --- | --- |
| TCTTGCAGATCAAAGGTTAAGAAAGCCGAAGCCT | 1.5 | 1.61 | -0.333 | 1.79 | -0.606 | 4.12 | 5.83 | 6.41 | 5.71 | 6.62 | 0.914 | 2.37 | 0.0487 | -1.09 | 0.464 | 1.72 | -0.464 | 2.7 | -0.444 | 1.7 |
| CGTCCAAGCTCAAAGGTCAGTGAAGAGATGACGG | 3 | 2.95 | 0.546 | 2.8 | 0.14 | 3.99 | 3.03 | 4.16 | 2.1 | 3.97 | 0.0789 | 1.7 | -0.175 | -0.869 | 3.43 | 3.24 | 0.202 | 4.05 | 1.36 | 4.48 |
| CCTGCTAGGTCAAGGTCAGCTAATCTACAGTATG | 4.87 | 3.95 | 1.09 | 3.19 | 0.294 | 4.45 | 3.7 | 4.63 | 1.39 | 3.47 | 4.9 | 4.64 | 0.201 | -0.28 | 2.21 | 3.45 | 0.401 | 3.88 | 1.15 | 5.09 |
| GCGGACAGGTGAAACGCAGGTAACTCAGGGTGGC | -0.363 | -0.0756 | -0.541 | -0.243 | -1.43 | 0.799 | 0.338 | -0.205 | -1.01 | -0.756 | 1.08 | 0.64 | -0.773 | -1.81 | -0.69 | -0.362 | -0.597 | 0.177 | -1.07 | 0.934 |
| GTACCAAGATGAATAGGTCGTTGATGAGTAGGCG | -0.271 | -0.137 | -0.17 | -0.161 | -0.482 | 0.287 | 0.526 | -0.163 | -0.282 | -0.197 | -0.366 | -0.096 | -0.257 | 0.255 | 0.369 | -0.0822 | 0.0588 | 0.0569 | 0.21 | 0.0592 |
| AACTCTAGGTAACCAAGTTCAGTGAATGCCGAAC | 0.211 | 0.537 | 0.474 | 0.24 | 0.213 | 0.878 | 0.528 | 0.367 | -0.222 | 0.0109 | 3.59 | 2.39 | -0.137 | 0.215 | 0.0478 | 1.69 | 1.29 | 0.617 | 0.354 | 0.858 |
| ATCTCTACGTAAGACTCAGTTCAGTGAAGAACGC | 0.165 | 0.16 | 0.552 | 0.484 | 0.986 | 0.0277 | 0.265 | 0.146 | 0.213 | 0.131 | -0.086 | 0.118 | 0.872 | 1.57 | 0.776 | 1.09 | 1.22 | 0.208 | 0.199 | 0.279 |
| TAGCCTAGGTCATTCAGGAGCCAGTATAGAAAGC | 4.36 | 3.63 | 0.522 | 2.42 | 0.687 | 3.57 | 1.84 | 2.24 | 0.638 | 1.63 | 1.4 | 2.52 | 0.758 | 0.0429 | 0.878 | 1.43 | -0.343 | 2.19 | -0.28 | 3.62 |
| CGAACGAGGGCATGAGTTGATCGCAAATGCCGAT | 0.394 | 0.374 | -0.273 | 0.109 | -0.729 | 1.45 | 1.22 | 1.32 | 0.129 | 0.937 | 2.91 | 2.12 | 0.532 | -0.694 | -0.0725 | 0.503 | -0.144 | 0.222 | -0.96 | 1.86 |
| ATCGAAAGGTGGAAGGTGAGTATACCCACCCGAA | 0.216 | 0.0772 | -0.308 | 0.022 | -0.0817 | 1.53 | 1.53 | 2.05 | 0.816 | 1.58 | -0.723 | 0.561 | 0.498 | 0.266 | 0.464 | 0.15 | -0.16 | 0.474 | -0.403 | 0.83 |
| AGTCAAAGTTCATCTAGGTAACGCAAGATATGCT | 6.85 | 5.91 | 4.93 | 3.61 | 1.83 | 4.83 | 6.39 | 6.35 | 3.58 | 5.58 | 0.815 | 4.11 | 1.46 | 1.49 | 3.03 | 5.12 | 6.5 | 3.76 | 1.42 | 5.03 |
| TAGCCTAGGTCATTCAGGGGCCTGTATAGAAAGC | 4.5 | 3.47 | 0.422 | 2.66 | 0.91 | 3.5 | 2.01 | 2.08 | 0.363 | 1.19 | 1.43 | 2.65 | -0.0905 | -0.0908 | 0.863 | 1.75 | -0.488 | 2.51 | -0.792 | 3.52 |
| CATATTAGTTGACCATAAGGGCAACCGAAGCTCG | 1.05 | 0.784 | 0.591 | 0.601 | 0.928 | 0.55 | 0.779 | 0.866 | 0.713 | 0.78 | 0.59 | 1.02 | 1.7 | 1.43 | 1.42 | 0.825 | 0.678 | 1.19 | 1.93 | 1.8 |
| TTACCAAGGTGAAGGGTCGTTGATGCACGCCTTG | 1.88 | 1.13 | -0.449 | 1.03 | -0.693 | 3.65 | 6.01 | 6.42 | 4.63 | 6.33 | 1.59 | 4 | 0.187 | -0.561 | 0.981 | 1.57 | -0.419 | 2.72 | -0.291 | 2.08 |
| TGAATGACGTTATAAGATCAGGGAACGTTGCAAA | -0.0798 | -0.0437 | -0.351 | -0.274 | -0.245 | -0.16 | 0.208 | 0.0909 | 0.775 | 0.526 | -1.22 | -0.257 | 1.11 | 0.502 | 0.0586 | -0.0188 | -0.13 | 0.166 | 0.18 | -0.286 |
